# Measured values as given in PubChem BioAssay (NCATS).
# Several values for one entry are separate records, joined by “and”; a condition that tells them apart may be missing. Equal values may be shown once. Results filed as inconclusive are left out. Where a call stands in place of a potency, no number is given. Activity calls are given as the source filed them. Unless noted, calls follow the shape of the dose curve; as a rule, active = well fitted curve in the direction sought with a large enough effect; inconclusive = small, poorly fitted or top-dose-only effect, or another doubt; inactive = no such curve, though single readings can be large; an effect the other way counts as inactive or inconclusive.
# Key:
# [1] = qHTS Assay for Lipid Storage Modulators (AID 1519; calls by dose curve); conditions: Drosophila S3 cells, BODIPY lipid droplet/cell ratio, laser cytometry, cells loaded with oleic acid
# Method in brief: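 Cells seeded at 5,000 per well were treated with compounds over a concentration series and loaded with oleic acid (400 uM, as added). Lipid droplet fluorescence (488 nm excitation, 500-530 nm channel) was read by laser-scanning cytometry and normalized to 20 uM Triacsin C.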
# [2] = target: Alpha-galactosidase A (Homo sapiens) (UniProt P06280); experiment: Counterscreen for Glucocerebrosidase Inhibitors: qHTS Assay for Human alpha-Galactosidase at pH 4.5 (AID 992); conditions: purified enzyme, fluorogenic substrate; series mostly up to 76.9 µM
# Method in brief: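 Each compound is preincubated briefly with 2 nM enzyme before substrate addition (80 uM); plates then sit 20 min at ambient temperature, are quenched with 1M NaOH/1M glycine, and read fluorometrically.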
# [3] = target: alpha-glucosidase (Oryza sativa, rice) (UniProt Q653V4); experiment: Counterscreen for Glucocerebrosidase Inhibitors: qHTS Assay for Rice alpha-Glucosidase at pH 5.0 (AID 997); conditions: rice alpha-glucosidase enzyme activity; series mostly up to 76.9 µM
# Method in brief: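 Endpoint fluorogenic assay at pH 5.0: compounds (0.7 nM to 77 uM) titrated against 4 nM rice enzyme and 400 uM 4-MU-alpha-glucoside for 20 min at room temperature; NaOH/glycine stop, read ex 365/em 440 nm, Hill-fitted AC50.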
# [4] = target: Alpha-galactosidase (Coffea arabica) (UniProt Q42656); experiment: Counterscreen for Glucocerebrosidase Inhibitors: qHTS Assay for Coffee Bean alpha-Galactosidase at pH 5.9 (AID 998); conditions: coffee bean alpha-galactosidase enzyme assay; series mostly up to 76.9 µM
# Method in brief: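 In 50 mM citric acid pH 5.9 with 0.005% Tween-20, coffee bean enzyme hydrolyses 80 uM 4-MU alpha-D-galactopyranoside over 20 min at RT. Activity is normalized to controls; AC50 comes from Hill-modelled concentration-response data.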
# [5] = target: DNA repair nuclease/redox regulator APEX1 (Homo sapiens) (UniProt P27695); experiment: qHTS Validation Assay for Inhibitors of the Human Apurinic/apyrimidinic Endonuclease 1 (APE1) (AID 1705;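 also: TAMRA fluorescence gain over two minutes as APE1 cuts a quenched THF abasic duplex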); conditions: purified APE1 endonuclease activity, fluorescence, titration; series mostly up to 57.1 µM
# Method in brief: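 Read-out: TAMRA fluorescence (525 nm ex, 598 nm em) from cleavage of a quenched THF abasic-site duplex, 50 nM final; activity taken as intensity change between third and first of three reads 60 s apart.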
# [6] = Counterscreen for APE1 Inhibitors: Fluorescent Dye Displacement Validation Assay (AID 1707); conditions: fluorescent dye displacement from DNA; series mostly up to 57.1 µM
# Method in brief: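 Loss of Thiazole Orange fluorescence marks promiscuous DNA binders. The dye (250 nM) is mixed with 50 nM abasic-site dsDNA in pH7.5 Tris buffer containing MgCl2, then compounds are added and emission is read once.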
# [7] = target: Endonuclease 4 (Escherichia coli (strain K12)) (UniProt P0A6C1); experiment: Counterscreen for APE1 Inhibitors: qHTS Validation Assay for Inhibitors of Endonuclease IV (AID 1708); conditions: E. coli endonuclease IV, DNA cleavage fluorescence; series mostly up to 57.1 µM
# Method in brief: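 Enzyme (2 nM) + compound, 15 min RT; add 50 nM TAMRA/BHQ-2 THF-site dsDNA; kinetic read ex525/em598, 3 reads/60 s; activity = read 3 − read 1. Buffer Tris pH 7.5, 50 mM NaCl, 2 mM MgCl2, DTT, Tween-20.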
# [8] = qHTS for differential inhibitors of proliferation of Plasmodium falciparum line 7G8 (AID 1815); conditions: Plasmodium falciparum 7G8 proliferation inhibition; series mostly up to 28.7 µM;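 also: parasite growth measured after three days of incubation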
# [9] = qHTS for differential inhibitors of proliferation of Plasmodium falciparum line GB4 (AID 1816); conditions: Potency: Plasmodium falciparum GB4 proliferation inhibition; series mostly up to 28.7 µM;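 also: parasite growth measured after 72 h incubation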; also: potency is read from the fitted curve at half-maximal effect
# [10] = qHTS for differential inhibitors of proliferation of Plasmodium falciparum line D10 (AID 1877); conditions: series mostly up to 28.7 µM;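 also: parasites grown with compound for 72 h before DNA staining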; also: potency is read from the fitted curve at half-maximal effect
# [11] = qHTS for differential inhibitors of proliferation of Plasmodium falciparum line Dd2 (AID 1882); conditions: Potency: Plasmodium falciparum Dd2 proliferation inhibition; series mostly up to 28.7 µM; also: nearly all actives have a fitted effect of over 65% in size; also: potency is read from the fitted curve at half-maximal effect
# Method in brief: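 SYBR Green DNA fluorescence (ex 485, em 535 nm) after overnight lysis quantifies parasite growth; compound exposure lasted 72 h at 37 C on infected red cells at 2.5% hematocrit, 0.3% parasitemia (final). Artemisinin 0.29 uM and vehicle wells define normalization.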
# [12] = qHTS for differential inhibitors of proliferation of Plasmodium falciparum line 3D7 (AID 1876);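 also: parasite growth measured after three days of culture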; conditions: P. falciparum 3D7 proliferation inhibition; series mostly up to 28.7 µM
# [13] = qHTS for differential inhibitors of proliferation of Plasmodium falciparum line W2 (AID 1883); conditions: Potency: Plasmodium falciparum W2 proliferation inhibition; series mostly up to 28.7 µM;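 also: parasites grown with compound for 72 h before lysis and staining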; also: potency is read from the fitted curve at half-maximal effect
# [14] = Validation of Assay for Modulators of Lamin A Splicing (AID 1459; active = well fitted curve in the direction sought with a large enough effect in the signal ratio; the % refers to the signal ratio;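 also: cells exposed to compound for two days before reading; ratio rise marks activators and ratio drop marks inhibitors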); conditions: Lamin A splicing dual RFP/GFP fluorescence reporter; series mostly up to 9.22 µM
# Method in brief: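 Readout: ratio of GFP (500-530 nm) to RFP (575-640 nm) total object intensity by 488 nm laser-scanning cytometry after 48 hrs. Cells were HeLa S3 clones carrying lamin A-EGFP minigene plus DsRed2 viability reporter; vehicle 0.5% DMSO final.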
# [15] = Cell Viability - LYMP2-018 (AID 985); conditions: LYMP2-018 lymphoblastoid cells, viability (qHTS); series mostly up to 92.2 µM; also: nearly all actives have a fitted effect of over 50% in size
# Method in brief: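 Viability read as CellTiter-Glo luminescence (cellular ATP) after 24 hr compound exposure at 37 C of 2500 LYMP2-018 lymphoblastoid cells/well, pre-plated 5 hr. Hill-equation modelling gave AC50.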
# [16] = Cell Viability - LYMP2-020 (AID 986); conditions: series mostly up to 92.2 µM; also: nearly all actives have a fitted effect of over 55% in size
# Method in brief: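 Cytotoxicity in qHTS format: luminescent ATP readout from CellTiter-Glo after 24 h compound exposure at 37 C in complete medium. LYMP2-020 lymphoblastoid cells were seeded at 2500/well; concentration-response data fitted to the Hill equation for AC50.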
# [17] = Cell Viability - LYMP2-022 (AID 987); conditions: LYMP2-022 lymphoblastoid cell viability; series mostly up to 92.2 µM; also: nearly all actives have a fitted effect of over 55% in size
# Method in brief: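 Cytotoxicity read as decreased cellular ATP (CellTiter-Glo luminescence, 30 min room temperature) after 24 hours compound exposure of 2500 lymphoblastoid LYMP2-022 cells/well at 37 C. Concentration-response data fitted with standard Hill equation for AC50.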
# [18] = Cell Viability - LYMP2-026 (AID 989); conditions: LYMP2-026 lymphoblastoid cell viability, qHTS; series mostly up to 92.2 µM; also: nearly all actives have a fitted effect of over 50% in size
# Method in brief: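 Cytotoxicity read as ATP-dependent luminescence (CellTiter-Glo, 30 min room temperature) after 24 h compound treatment at 37 C. LYMP2-026 lymphoblastoid line seeded at 2500 cells/well; AC50 derived by standard Hill equation.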
# [19] = Cell Viability - LYMP1-002 - Assay at 24 hr (AID 993); conditions: LYMP1-002 lymphoblastoid cells viability; series mostly up to 92.2 µM
# Method in brief: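 qHTS cytotoxicity at 24 h: CellTiter-Glo ATP luminescence in lymphoblastoid line LYMP1-002 incubated with compound at 37 °C. Concentration-response modeled with the Hill equation for AC50; tetraoctylammonium bromide served as positive control.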
# [20] = Cell Viability - LYMP1-002 - Assay at 40 hr (AID 994); conditions: LYMP1-002 lymphoblastoid cell viability; series mostly up to 92.2 µM; also: nearly all actives have a fitted effect of over 60% in size
# Method in brief: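 Cytotoxicity was read as loss of cellular ATP (CellTiter-Glo luminescence) after 40 hr compound exposure at 37 C of 2500 LYMP1-002 lymphoblastoid cells per well. Concentration-response data were fitted with the standard Hill equation to give AC50.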
# [21] = measured here: cell count channel max response
# [22] = measured here: lipid channel max response
# Sequence of Alpha-galactosidase A (Homo sapiens) (P06280 whole entry, looked up): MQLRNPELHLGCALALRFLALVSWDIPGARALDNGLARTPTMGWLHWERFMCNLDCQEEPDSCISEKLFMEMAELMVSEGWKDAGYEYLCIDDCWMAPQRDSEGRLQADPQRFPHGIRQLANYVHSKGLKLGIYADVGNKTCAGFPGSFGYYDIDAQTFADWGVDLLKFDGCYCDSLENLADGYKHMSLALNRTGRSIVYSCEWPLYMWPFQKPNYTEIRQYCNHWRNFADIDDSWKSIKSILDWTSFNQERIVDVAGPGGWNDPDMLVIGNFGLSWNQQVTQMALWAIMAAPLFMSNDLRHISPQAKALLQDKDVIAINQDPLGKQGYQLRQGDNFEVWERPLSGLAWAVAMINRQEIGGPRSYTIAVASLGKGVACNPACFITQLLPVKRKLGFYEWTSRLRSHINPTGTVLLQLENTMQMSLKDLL
# Sequence of Alpha-galactosidase (Coffea arabica) (Q42656 whole entry, looked up): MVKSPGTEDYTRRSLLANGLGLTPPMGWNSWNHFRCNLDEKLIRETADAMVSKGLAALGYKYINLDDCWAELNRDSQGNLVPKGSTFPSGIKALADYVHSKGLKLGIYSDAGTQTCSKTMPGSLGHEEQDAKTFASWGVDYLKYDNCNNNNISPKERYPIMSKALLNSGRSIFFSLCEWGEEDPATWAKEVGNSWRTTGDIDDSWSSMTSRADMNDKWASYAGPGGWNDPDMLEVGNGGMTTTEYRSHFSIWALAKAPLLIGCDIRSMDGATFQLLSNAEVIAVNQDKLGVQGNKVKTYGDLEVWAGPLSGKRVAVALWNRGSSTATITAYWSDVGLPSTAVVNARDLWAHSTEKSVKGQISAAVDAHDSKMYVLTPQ
# Sequence of DNA repair nuclease/redox regulator APEX1 (Homo sapiens) (P27695 whole entry, looked up): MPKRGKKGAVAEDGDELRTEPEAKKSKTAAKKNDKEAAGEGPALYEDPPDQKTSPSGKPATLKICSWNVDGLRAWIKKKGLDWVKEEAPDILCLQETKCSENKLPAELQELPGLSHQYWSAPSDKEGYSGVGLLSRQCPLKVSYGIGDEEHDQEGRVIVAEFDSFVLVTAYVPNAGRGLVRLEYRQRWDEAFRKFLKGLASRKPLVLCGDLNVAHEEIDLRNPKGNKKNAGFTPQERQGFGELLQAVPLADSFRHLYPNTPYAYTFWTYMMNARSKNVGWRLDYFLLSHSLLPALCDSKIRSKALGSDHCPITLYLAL
compound,measurement,setting,value
CC[N+]1(C)CCCC(OC(=O)C(O)(c2ccccc2)c2ccccc2)C1 (configuration not stated),"activity change, negative = inhibition",[1]; at 57.5 µM (top of the series),8.59% (inactive)
same,max response,[1]; [21],5.8%
same,max response,[1]; [22],23.3%
Cc1ccc(S(=O)(=O)N[C@@H](CCCCN)C(=O)CCl)cc1,outcome,[2],inactive
same,outcome,[3],inactive
same,outcome,[4],inactive
same,"activity change, negative = inhibition",[1]; at 57.5 µM (top of the series),-0.107% (inactive)
same,max response,[1]; [21],1.11%
same,max response,[1]; [22],0.09%
same,outcome,[5],inactive
same,Potency,[6],inactive
same,outcome,[7],inactive
same,Potency,[8],inactive
same,Potency,[9],inactive
same,Potency,[10],inactive
same,Potency,[11],inactive
CNCCCN1c2ccccc2CCc2ccccc21,outcome,[4],inactive
same,"activity change, negative = inhibition",[1]; at 25.7 µM (top of the series),-4.5% (inactive)
same,"activity change, negative = inhibition",[1]; at 57.5 µM (top of the series),0.465% (inactive)
same,max response,[1]; [21],-2.23% and 21.3%
same,max response,[1]; [22],-6.66% and 25.9%
O=[N+]([O-])c1cc([As](=O)(O)O)ccc1O,"activity change, negative = inhibition",[1]; at 25.7 µM (top of the series),0.724% (inactive)
same,"activity change, negative = inhibition",[1]; at 57.5 µM (top of the series),3.89% (inactive)
same,max response,[1]; [21],-1.97% and 10%
same,max response,[1]; [22],0.435% and 19.2%
NCC(CC(=O)O)c1ccc(Cl)cc1 (configuration not stated),outcome,[2],inactive
same,outcome,[3],inactive
same,outcome,[4],inactive
same,"activity change, negative = inhibition",[1]; at 57.5 µM (top of the series),7.61% (inactive)
same,max response,[1]; [21],16.5%
same,max response,[1]; [22],28.7%
same,outcome,[5],inactive
same,Potency,[6],inactive
same,outcome,[7],inactive
same,Potency,[8],inactive
same,Potency,[9],inactive
same,Potency,[12],inactive
same,Potency,[10],inactive
same,Potency,[11],inactive
same,Potency,[13],inactive
O=P1(NCCCl)OCCCN1CCCl (configuration not stated),"activity change, negative = inhibition",[1]; at 25.7 µM (top of the series),-0.105% (inactive)
same,max response,[1]; [21],-5.65%
same,max response,[1]; [22],-6.2%
O=c1[nH]c2ccccc2n1CCCN1CCC(n2c(=O)[nH]c3cc(Cl)ccc32)CC1,outcome,[2],inactive
same,outcome,[3],inactive
same,outcome,[4],inactive
same,"activity change, negative = inhibition",[1]; at 25.7 µM (top of the series),0.586% (inactive)
same,"activity change, negative = inhibition",[1]; at 57.5 µM (top of the series),4.6% (inactive) and -5.66% (inactive)
same,max response,[1]; [21],2.1% and 12.4% and -15.6%
same,max response,[1]; [22],4.47% and 17.4% and -21%
same,outcome,[5],inactive
same,Potency,[6],inactive
same,outcome,[7],inactive
same,Potency,[9],12.6 µM (active)
same,Potency,[10],14.1 µM (active)
same,Potency,[11],8.91 µM (active)
same,Potency,[13],4.47 µM (active)
CC(=O)[C@H]1CC[C@H]2[C@@H]3CC[C@H]4C[C@H](O)CC[C@]4(C)[C@H]3C(=O)C[C@]12C,outcome,[2],inactive
same,outcome,[3],inactive
same,outcome,[4],inactive
same,outcome,[14],inactive
same,"activity change, negative = inhibition",[1]; at 57.5 µM (top of the series),-2.01% (inactive)
same,max response,[1]; [21],15.7%
same,max response,[1]; [22],15.5%
same,outcome,[5],inactive
same,Potency,[6],inactive
same,Potency,[8],inactive
same,Potency,[9],inactive
same,Potency,[12],inactive
same,Potency,[10],inactive
same,Potency,[11],inactive
CCCC(C)(COC(N)=O)COC(=O)NC(C)C (configuration not stated),Potency,[15],inactive
same,Potency,[16],inactive
same,Potency,[17],inactive
same,outcome,[18],inactive
same,outcome,[2],inactive
same,Potency,[19],inactive
same,Potency,[20],inactive
same,outcome,[3],inactive
same,outcome,[4],inactive
same,"activity change, negative = inhibition",[1]; at 57.5 µM (top of the series),3.44% (inactive) and -3.03% (inactive)
same,max response,[1]; [21],20.3% and 29.2%
same,max response,[1]; [22],29.5% and 22.2%
same,outcome,[5],inactive
same,Potency,[6],inactive
same,outcome,[7],inactive
same,Potency,[8],inactive
same,Potency,[9],inactive
same,Potency,[12],inactive
same,Potency,[10],inactive
same,Potency,[11],inactive
same,Potency,[13],inactive
